# This is part of a sample that, as a whole, favours compounds with a hit. Of some 79,000 tested, about 15% had one in any assay. Unmarked numbers belong to inactive results. Calls of active or inactive are those of the source. Rule as the data show it: active = growth inhibition above about 70%; inactive = the rest.
# Columns and labels:
# [1] = NCI Yeast Anticancer Drug Screen. Data for the rad50 strain (AID 155);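 also: 0% = growth of vehicle-only cultures of the same strain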; settings: S. cerevisiae rad50 strain growth inhibition, stronger effect = higher value
# How it was run: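 Genetically altered yeast (DNA repair pathway); compound treatment; growth inhibition vs vehicle ctrl.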
# [2] = NCI Yeast Anticancer Drug Screen. Data for the mec2-1 strain (AID 157); settings: S. cerevisiae mec2-1 strain, stronger effect = higher value
# How it was run: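 Compounds were applied to mec2-1 yeast cells. Their growth was then compared with that of vehicle-treated cultures to give growth inhibition.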
# [3] = NCI Yeast Anticancer Drug Screen. Data for the sgs1 mgt1 strain (AID 161);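 also: 0% = growth of cultures given vehicle only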; settings: S. cerevisiae sgs1 mgt1 strain, stronger effect = higher value
# How it was run: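 Yeast cells carrying a defined DNA-repair defect were exposed to test compounds. Growth inhibition was measured relative to vehicle-treated controls.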
# [4] = NCI Yeast Anticancer Drug Screen. Data for the cln2 rad14 strain (AID 165);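 also: 0% = growth equal to vehicle treated cultures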; settings: S. cerevisiae cln2 rad14 strain, stronger effect = higher value
# How it was run: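 Strain: cln2 rad14 yeast, altered in cell cycle control and DNA damage repair. Read-out: growth inhibition vs vehicle.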
# [5] = NCI Yeast Anticancer Drug Screen. Data for the bub3 strain (AID 167); settings: S. cerevisiae bub3 mutant strain, stronger effect = higher value
# How it was run: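 Yeast carrying a defined mutation is treated with each compound, and growth is compared with that of vehicle-exposed cells to give inhibition.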
# [6] = NCI Yeast Anticancer Drug Screen. Data for the mlh1 rad18 strain (AID 175); settings: S. cerevisiae mlh1 rad18 strain growth inhibition, stronger effect = higher value
# How it was run: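 A repair-deficient yeast strain is exposed to test compound, and growth is scored relative to vehicle-treated controls.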
# [7] = at 5.0 µM (retest, dose inferred, filed as 0.5)
# [8] = at 50.0 µM (retest, dose inferred, filed as 5.0)
Compound,"growth inhibition [1, 7]","growth inhibition [1, 8]",growth inhibition ([1]; at 50.0 µM),"growth inhibition [2, 7]","growth inhibition [2, 8]",growth inhibition ([2]; at 50.0 µM),"growth inhibition [3, 7]","growth inhibition [3, 8]",growth inhibition ([3]; at 50.0 µM),"growth inhibition [4, 7]","growth inhibition [4, 8]",growth inhibition ([4]; at 50.0 µM),"growth inhibition [5, 7]","growth inhibition [5, 8]",growth inhibition ([5]; at 50.0 µM),"growth inhibition [6, 7]","growth inhibition [6, 8]",growth inhibition ([6]; at 50.0 µM)
S=c1[nH]nc(SCc2ccc(Cl)c(Cl)c2)c2[nH]cnc12,-4%,-13%,1.45%,-11%,-2%,9.2%,-14%,-14%,21.2%,-10%,-16%,28.8%,-8%,-8%,9.25%,-21%,-16%,5.2%
O=C(Cc1nc2ccccc2s1)Nc1cccc(C(F)(F)F)c1,41%,98% (active),92.2% (active),39%,100% (active),93.7% (active),54%,99% (active),94.7% (active),32%,98% (active),92.6% (active),35%,99% (active),92.4% (active),64%,99% (active),93% (active)
O=c1oc2c3ccc4ccccc4c3n(CCCN3CCCCC3)c2c2ccccc12,81% (active),81% (active),54.4%,17%,17%,82.8% (active),35%,35%,87.4% (active),27%,27%,76% (active),-4%,-4%,84.8% (active),-13%,-13%,87.3% (active)
Clc1nssc1=Nc1nonc1-c1ccccc1,59%,99% (active),88.7% (active),64%,100% (active),91.2% (active),86% (active),100% (active),79.9% (active),68%,96% (active),48.6%,97% (active),99% (active),79.7% (active),49%,98% (active),92.2% (active)
COc1cc(C=O)c(C=O)cc1OC,8%,74% (active),69.9%,6%,40%,50.2%,3%,79% (active),52.5%,9%,84% (active),89.2% (active),5%,87% (active),73.5% (active),16%,87% (active),74.5% (active)
CN1c2ccccc2C(c2ccccc2)c2ccc(Nc3ccccc3)cc21 (stereo not given),94% (active),99% (active),97.7% (active),100% (active),100% (active),99.6% (active),98% (active),100% (active),99.5% (active),95% (active),99% (active),99.2% (active),96% (active),99% (active),99.3% (active),98% (active),99% (active),99.4% (active)
S=C(NN1CCOCC1)SSC(=S)NN1CCOCC1,97% (active),99% (active),99.5% (active),97% (active),99% (active),99.6% (active),94% (active),99% (active),99.6% (active),92% (active),83% (active),99.3% (active),34%,99% (active),99.8% (active),77% (active),99% (active),99.5% (active)
CC1=CCC[C@@H]2C1(C)CCC(C)[C@@]2(C)CC1=CC(=O)C=CC1=O (stereo not given in full),18%,95% (active),86.1% (active),27%,96% (active),89.2% (active),52%,95% (active),88.8% (active),-12%,92% (active),85.5% (active),14%,93% (active),86.8% (active),40%,92% (active),87% (active)
c1ccc([P+](Cc2ccc(C[P+](c3ccccc3)(c3ccccc3)c3ccccc3)s2)(c2ccccc2)c2ccccc2)cc1,35%,90% (active),80% (active),33%,96% (active),80.3% (active),37%,98% (active),80.7% (active),17%,77% (active),67.4%,47%,96% (active),81% (active),43%,96% (active),75.8% (active)
C/C=C/c1ccc(OCC(=O)O)c(OC)c1,-14%,-10%,99% (active),-9%,-18%,98.2% (active),8%,1%,98.2% (active),-3%,-11%,98.2% (active),-31%,-4%,98.8% (active),-5%,-11%,98% (active)

# Source: PubChem BioAssay (NCI)
